# Results reported in PubChem BioAssay AID720593 (Broad Institute, 2013).
# Entries with a potency or affinity are not part of this list. Values without a mark were called inactive.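 How the source made its calls: active means falling viability curve whose half-maximal potency lies within twice the top valid tested dose; inconclusive means flat curve with moderate signal loss, or unreliable curve fit; inactive means the rest.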
# Assay: ATP-based viability loss in HeLa cells – cell-based, CellTiter-Glo luminescence, dry powder, set 2, cytotoxicity control, dose response (AID 720593)
# Conditions: 72 h; series mostly up to 26 µM; activity change, negative = cytotoxicity: at the top concentration
row,SMILES,"activity change, negative = cytotoxicity"
1,COC(=O)Cc1cc(=O)n(-c2nc3ccccc3[nH]2)[nH]1,-4.65%
2,O=C(Nc1nc(-c2ccncc2)cs1)c1ccco1,-8.49%
3,Cc1ccc(C(=O)Nc2nc(-c3ccccn3)cs2)cc1S(=O)(=O)N1CCOCC1,-20.5%
4,COC(=O)c1ccc(NC(=O)CSc2ccc(-c3ccccn3)nn2)cc1,1.05%
5,Cc1nnc(NC(=O)c2ccc(S(=O)(=O)N3CCCCC3)cc2)o1,-7.03%
6,O=C(CSc1ccc(-c2ccccn2)nn1)N1CCCC1,11.2%
7,O=C(CSc1ccc(-c2ccccn2)nn1)NC1CCCCC1,-4.79%
8,CC1CCN(S(=O)(=O)c2ccc(C(=O)Nc3nnc(-c4ccccc4)o3)cc2)CC1,-4.04%
9,Cc1ccc(C(=O)Nc2nc(-c3ccccc3)cs2)o1,-0.187%
10,CC1CCN(S(=O)(=O)c2ccc(C(=O)Nc3nnc(-c4cccs4)o3)cc2)CC1,-2.78%
11,CC(C)Cc1nnc(NC(=O)c2cccc(S(=O)(=O)N3CCOCC3)c2)s1,3.1%
12,Cc1c(C(=O)N(C)C)sc2nc(-c3ccccn3)[nH]c(=O)c12,3.77%
13,CC1CCCN(S(=O)(=O)c2ccc(C(=O)Nc3nnc(C4=COCCO4)o3)cc2)C1 (centres undefined),-11.9%
14,FC(F)(F)c1cc(-c2nn[nH]n2)cc(C(F)(F)F)c1,-1.54%
15,Cc1cccc(NC(=O)CSc2ccc(-c3ccccn3)nn2)c1C,-4.71%
16,CC1CCN(S(=O)(=O)c2ccc(C(=O)Nc3nnc(-c4ccco4)o3)cc2)CC1,-8.21%
17,Cc1ccc(S(=O)(=O)CCc2nnc(NC(=O)c3ccccc3)s2)cc1,9.52%
18,O=C(CSc1ccc(-c2ccccn2)nn1)Nc1nccs1,14.7%
19,CC1CCN(S(=O)(=O)c2ccc(C(=O)Nc3nnc(C4CC4)o3)cc2)CC1,-7.15%
20,CC1CCN(S(=O)(=O)c2ccc(C(=O)Nc3nnc(-c4ccccn4)o3)cc2)CC1,-1%
21,CC1CCN(S(=O)(=O)c2ccc(C(=O)Nc3nnc(C4=COCCO4)o3)cc2)CC1,-9.8%
22,CC1CCN(S(=O)(=O)c2ccc(C(=O)Nc3nnc(-c4ccno4)o3)cc2)CC1,1.92%
23,O=C(Nc1nnc(C2=COCCO2)o1)c1ccc(S(=O)(=O)N2CCCCC2)cc1,4.4%
24,CC1CC(C)CN(S(=O)(=O)c2ccc(C(=O)Nc3nnc(C4=COCCO4)o3)cc2)C1 (centres undefined),-4.18%
